From PubChem BioAssay
NSD2 HMT inh = NSD2 (human) methyltransferase inhibition; O96028; NSD2 peptide methylation, AlphaScreen, 120 min; inhibition, % at 12.5 µM; 310,000 compounds, 0.54% hits; in the data active means inhibition above about 50%
PfHsp90 yeast 2 = reduces growth (ATP signal) of yeast expressing P. falciparum Hsp90; S. cerevisiae expressing PfHsp90, BacTiter-Glo ATP, 48 h; yeast lacking PDR1 and PDR3 efflux regulators; inhibition, % at 9.4 µM; AID 504621; 310,000 compounds, 0.32% hits;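 active means every replicate shows inhibition above about 80%, whatever the replicate mean, limit read from the data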;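 further: 0% = DMSO neutral controls and 100% = 20 µM radicicol positive controls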
ARNT TACC3 PPI = disrupts binding between human ARNT and TACC3; AlphaScreen His-ARNT PAS-B/GST-TACC3 binding, luminescence; TACC3 fragment carries E629A point mutation; inhibition, % at 9.99 µM; 390,000 compounds, 0.66% hits; AID 623870;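 active means mean inhibition of replicates at least 50% and at least half of replicates each reaching 50%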;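 further: 0% = complete ARNT plus TACC3 wells and 100% = ARNT alone without TACC3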
SIRT5 inh = inhibitors of human sirtuin-5 desuccinylase | Q9NXA8 | Purified SirT5, succinyl-peptide AMC, trypsin-coupled fluorescence | inhibition, % at 15 µM | 330,000 compounds, 1.1% hits; in the data active means inhibition above about 15%
Target sequence (Q9NXA8 whole entry, looked up): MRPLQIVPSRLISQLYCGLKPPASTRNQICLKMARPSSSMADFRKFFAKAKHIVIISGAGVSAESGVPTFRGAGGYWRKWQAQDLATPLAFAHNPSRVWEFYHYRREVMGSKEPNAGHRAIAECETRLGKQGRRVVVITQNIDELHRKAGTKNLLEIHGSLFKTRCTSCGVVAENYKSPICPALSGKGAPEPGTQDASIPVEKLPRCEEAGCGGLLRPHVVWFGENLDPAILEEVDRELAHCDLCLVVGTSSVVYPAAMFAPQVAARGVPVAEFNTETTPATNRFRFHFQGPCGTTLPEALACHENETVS
Casp6 inh = blocks human caspase-6 cleavage activity; inhibition, % at 12.5 µM; purified caspase-6, Z-VEID-R110 cleavage fluorescence; 350,000 compounds, 0.53% hits; AID 686996; P55212;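 active means mean inhibition across replicates at least about 35%, with every replicate also reaching that limit, limit read from the data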;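 further: 0% = median of neutral control wells and 100% = no fluorescence left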
Target sequence (P55212 24-179 limits assumed): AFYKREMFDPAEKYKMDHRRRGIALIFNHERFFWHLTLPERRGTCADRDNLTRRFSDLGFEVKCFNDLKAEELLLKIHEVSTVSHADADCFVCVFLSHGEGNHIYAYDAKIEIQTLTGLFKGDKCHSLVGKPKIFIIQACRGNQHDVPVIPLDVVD
Target sequence (P55212 194-293 limits assumed): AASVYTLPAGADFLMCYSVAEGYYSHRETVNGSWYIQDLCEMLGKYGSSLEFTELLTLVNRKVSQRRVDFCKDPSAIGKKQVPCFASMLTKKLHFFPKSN
AlphaScreen ctr = interferes with AlphaScreen signal, flagging false ARNT-TACC3 hits; 1,200 compounds, 50% hits; AC50, µM (top dose mostly 68 µM), for inactives: top-dose activity change, negative = signal decrease; His-ARNT PASB-GST AlphaScreen artifact counter-screen, luminescence; shares compounds with ARNT TACC3 PPI;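 active means every separate test run was called active for a drop in luminescence, with AC50 within twice the top valid dose, actives reach about 71 µM in these data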
CASP1 counter = blocks human caspase-1 in a selectivity counter-screen. shares compounds with Casp6 inh. activity change, negative = inhibition, % at 35 µM. 100 tested, under 10 active. purified caspase-1, Z-YVAD-R110 cleavage fluorescence;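 active means compounds lowering fluorescence whose fitted half-maximal concentration is no more than twice their top tested dose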
Alpha artifact = counter-screen for NSD2 inhibitors: AlphaScreen artifacts; shares compounds with NSD2 HMT inh; AlphaScreen artifact counterscreen, preloaded methylated H4 peptide; AC35, µM (doses to about 10 µM), without a hit: at the top dose activity change, negative = signal loss; 1,500 compounds, 9.4% hits; AID 1053174; call rule not given here
* = called active by the depositor; x = not tested or not shown. A selection: hits, their analogues and other compounds. The true share with any hit is near 2.1%.

SMILES	NSD2 HMT inh	PfHsp90 yeast 2	ARNT TACC3 PPI	SIRT5 inh	Casp6 inh	others
CC=Cc1ccc2n(c1=O)C[C@H]1[C@H](CO)[C@@H](C(=O)OC)[C@@H]2N1CC1CCCCC1 (mixture of isomers)	x	x	-8	-2	-1
CCOC(=O)c1cnc(N2CC2)nc1N	0	-12	6	1	-3
O=C(N/N=C/c1c(O)n(Cc2ccco2)c(=O)[nH]c1=O)c1ccccc1O	-6	38	65*	15*	32
CCCCn1c(=O)c(C=Nc2ccc(Cl)cc2)c(O)n(Cc2ccco2)c1=O	x	-31	-4	-5	3
COc1ccc(-n2c(/C=C3\C(=O)Nc4ccccc43)nc3ccccc3c2=O)cc1	0	19	-12	112*	3
COC(=O)[C@@H]1[C@@H](CO)[C@@H]2Cn3c(ccc(-c4ccc(F)cc4)c3=O)[C@H]1N2Cc1cccnc1	x	x	0	-9	0
O=c1[nH]c(O)c(Cc2ccc3c(c2)OCO3)c(=O)[nH]1	29	9	23*	13	-2	AlphaScreen ctr=7%
Cc1cccc(NC(=O)C(C)N2CC=C(c3ccccc3)CC2)c1 (stereo unspecified)	-2	12	62*	3	0	AlphaScreen ctr=-27%
O=C1Nc2ccccc2/C1=C/c1nc2ccccc2c(=O)n1-c1ccc(O)cc1	0	0	-6	-2	4
CCN1CCN(c2ccc(N)cc2)CC1	57*	11	27	6	-76	Alpha artifact=-7%
COc1ccc(-c2cc(=NCCCCCC(=O)O)c3cc(C)ccc3o2)cc1	0	-9	61*	-34	0
CCCCC(=O)N/N=C/c1c(O)n(C2CC2)c(=S)[nH]c1=O	-1	17	1	-5	-1
C[C@H]1CN([C@@H](C)CO)C(=O)CCCn2cc(nn2)CO[C@H]1CN(C)C(=O)Oc1ccc2ccccc2c1	x	x	-3	-3	0
O=[N+]([O-])c1oc2ccc3ccccc3c2c1CCO	4	136*	17	2	2
COC(=O)[C@H]1[C@H](CO)[C@H]2Cn3c(ccc(-c4ccccc4OC)c3=O)[C@@H]1N2Cc1ccccc1	x	x	0	-6	x
C=CC1CN2CCC1C[C@@H]2CO (stereo partly specified)	x	x	x	0	0
O=C1NC(=O)C(=Cc2ccc(SC3CCCCC3)o2)C(=O)N1	62*	7	-8	-5	67*	Alpha artifact=1%
CCN(CC)C(=O)c1ccc2c(c1)C1C=CCC1C(C(=O)O)N2 (stereo unspecified)	x	5	13*	6	40*
CN1CCc2cc(O)cc3c2[C@H]1Cc1ccc(O)c(O)c1-3	x	-8	3	3	7
Cn1c(O)c(/C=C/C=Nc2ccccc2)c(=O)n(C)c1=S	55*	14	-5	x	x	Alpha artifact=-5%
N#Cc1ccc(-c2ccc([C@H]3[C@H]4CN(C(=O)Cc5ccccc5)CCCCN4[C@H]3CO)cc2)cc1	x	x	6	1	-1
COc1ccc(OC(=O)N(C)C[C@H]2OCc3ccccc3-c3c(n(C)c4ccccc34)C(=O)N([C@H](C)CO)C[C@@H]2C)cc1	x	x	x	4	1
CCCCC(=O)N/N=C/c1c(O)n(-c2cccc3ccccc23)c(=O)[nH]c1=O	0	17	61*	5	0
CC=Cc1ccc2n(c1=O)C[C@@H]1[C@@H](CO)[C@H](C(=O)OC)[C@H]2N1CC1CCCCC1 (mixture of isomers)	x	x	-14	-3	1
COc1cc2c(c(OC)c1OC)-c1ccc(O)c(=O)cc1[C@@H](NC(C)=O)CC2	x	36	69*	2	-4	AlphaScreen ctr=-22%
SMILES	NSD2 HMT inh	PfHsp90 yeast 2	ARNT TACC3 PPI	SIRT5 inh	Casp6 inh	others
CN(C)C1C(=O)C(C(N)=O)=C(O)C2(O)C(=O)C3=C(O)c4c(O)cccc4C(C)(O)C3CC12 (stereo unspecified)	x	-9	4	x	x
CCOC(=O)c1cc2c(cn1)[C@H](CCO)NC2	x	-37	59*	-5	12	AlphaScreen ctr=-15%
CC(=O)Nc1ccc(N=Cc2c(O)n(Cc3ccco3)c(=O)[nH]c2=O)cc1	-2	-1	-12	6	2
CN(C)[C@@H]1C(=O)C(C(N)=O)=C(O)[C@@]2(O)C(=O)C3=C(O)c4c(O)cccc4[C@@](C)(O)C3[C@H](O)C12 (stereo partly specified)	x	16	45*	36*	45*	AlphaScreen ctr=-1%
O=C1CNC[C@@H]2[C@H](c3ccc(Br)cc3)[C@H](CO)N12	x	x	x	-3	0
O=C(O)c1ccccc1-c1ccc(C=C2C(=O)N(c3ccccc3)C(=S)N(c3ccccc3)C2=O)o1	11	-3	2	9	37*
Cc1ccc(OP2(=O)Nc3cc(C)c(C)cc3S2)cc1 (stereo unspecified)	2	3	46*	x	1
CN1CCc2cc3c(c4c2C1Cc1ccccc1-4)OCO3 (stereo unspecified)	10	-12	6	1	84*	CASP1 counter=-1
O=c1[nH]c(=O)n(-c2cccc3ccccc23)c(O)c1C=NCCCn1ccnc1	0	17	-7	x	x
CC(C)n1c(=O)c(C=Nc2ccc(S(N)(=O)=O)cc2)c(O)n(Cc2ccco2)c1=O	67*	0	-5	2	12	Alpha artifact=-4%
CC=Cc1ccc2n(c1=O)C[C@@H]1[C@@H](CO)[C@H](C(=O)OC)[C@H]2N1CC1CCCC1 (mixture of isomers)	x	x	x	-1	-1
CCN1CCN(c2ccc(N)cc2C)CC1	60*	16	48*	-6	-69	Alpha artifact=-5%
O=C(C1CC1)N1C[C@@H]2N[C@H](C1)[C@@H]2c1ccc(-c2ccncc2)cc1	x	x	x	-2	-1
CCCCC(=O)N/N=C/c1c(O)n(Cc2ccco2)c(=O)[nH]c1=O	-1	7	72*	x	x
CCCCC(=O)N/N=C/c1c(O)n(CCCC)c(=S)[nH]c1=O	1	13	61*	3	0
CC(Cc1ccc(O)cc1)NCC(O)c1ccc(O)c(O)c1 (stereo unspecified)	126*	x	x	6	73*	CASP1 counter=-4
Cc1cccc(S(=O)(=O)N2[C@@H]3c4ccc(-c5cccc(F)c5)c(=O)n4C[C@H]2[C@H](CO)[C@H]3C(=O)O)c1	x	x	4	-29	x
CCN(CC)C(=O)c1ccc2c(c1)C1C(Cl)C(Sc3ccccc3[N+](=O)[O-])CC1C(C(=O)O)N2 (stereo unspecified)	22	31	35	x	x
